# Measured values taken from PubChem BioAssay (NCATS).
# Inconclusive results are not listed. Active and inactive are the calls of the source. Calls come from the whole dose curve; as a rule, active = well fitted curve in the direction sought with a large enough effect; inconclusive = small, poorly fitted or top-dose-only effect, or another doubt; inactive = no such curve, though single readings can be large or run the other way.
# Molecular target: Glucagon-like peptide 1 receptor (Homo sapiens) (UniProt P43220)
# Sequence (P43220 whole entry, looked up): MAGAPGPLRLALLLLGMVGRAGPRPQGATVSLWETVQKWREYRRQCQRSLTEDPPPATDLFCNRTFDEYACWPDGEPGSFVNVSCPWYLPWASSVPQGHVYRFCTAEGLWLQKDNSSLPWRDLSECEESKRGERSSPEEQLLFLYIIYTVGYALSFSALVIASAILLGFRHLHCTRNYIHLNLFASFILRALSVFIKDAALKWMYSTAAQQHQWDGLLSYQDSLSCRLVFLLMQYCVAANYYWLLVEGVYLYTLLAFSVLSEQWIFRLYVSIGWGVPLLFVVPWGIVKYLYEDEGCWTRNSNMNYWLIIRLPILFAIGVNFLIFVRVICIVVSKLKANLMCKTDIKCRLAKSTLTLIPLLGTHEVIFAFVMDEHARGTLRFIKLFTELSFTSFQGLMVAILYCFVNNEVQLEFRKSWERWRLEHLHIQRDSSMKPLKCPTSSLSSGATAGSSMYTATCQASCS
# Experiment: qHTS of GLP-1 Receptor Agonists: LOPAC Validation (AID 624148);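 note: luminescence from a luciferase reporter switched on by cAMP; higher luminescence signal means agonism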
# Conditions: GLP-1R agonist cell assay; series mostly up to 46.1 µM
# Excerpt: The overall goal of this project was to develop a novel assay for discovering small molecule ligands for class B1 G protein-coupled receptors (GPCRs). Very few agonists (or inverse agonists) with generally weak activity for this entire group of physiologically important receptors are known to date. To establish proof-of-principle that this critical bottleneck can be overcome with a suitable screening approach, our studies focused on the class B1 receptor for glucagon-like peptide-1 (GLP-1R), a potential therapeutic target for diabetes and neurodegenerative disease.
# The assay was developed in a "mix and measure" format using a cell-based functional readout. Toward this goal, stably transfected HEK293 cell clones were established that co-express (i) a cAMP-responsive luciferase reporter gene, and (ii) GLP-1Rs that upon ligand interaction either stimulate (agonists) or inhibit (inverse agonists) luciferase activity. In different cell lines to be used for screening, expressed GLP-1Rs are specifically optimized for high sensitivity detection of either weak agonists (hypersensitive receptor) or inverse agonists (constitutively active receptor mutant). In addition, control cell lines were developed that express either the cAMP-responsive reporter gene without recombinant GLP-1Rs (enabling initial exclusion of GLP-1R independent effects of candidate probes), or the reporter gene together with wild type GLP-1Rs (for confirmation of probe activity at this receptor), or the reporter gene in combination with the constitutively active orphan receptor GPR119 (enabling initial exclusion of GLP-1R independent inhibitory effects of candidate inverse agonists).
# To that end, this assay was optimized for 1536-well format and screened against the MLSMR.
# NIH Molecular Libraries Probe Production Network [MLPCN]
# NIH Chemical Genomics Center [NCGC]
# PI Name: Martin Beinborn, Tufts Medical Center
# In a white solid 1536-well plate, 6 uL of cells are dispensed in DMEM without phenol red, 10% Nu serum, and 1% pen-strep medium. The plates are then incubated for 12 hours at 37 deg C at 5% CO2 before 23 nL of compounds are added. After a 4-6 hr incubation at37 deg C and 5% CO2, 3 uL of detection reagent are added and after a 12 min incubation at RT, a luminescent read is obtained on the ViewLux.
row,Compound,outcome
1,CC(NC(C)(C)C)C(=O)c1cccc(Cl)c1 (centres undefined),inactive
2,CCC1(c2ccc(N)cc2)CCC(=O)NC1=O (centres undefined),inactive
3,O=c1[nH]oc2c1CCNC2,inactive
4,C=C(C)[C@H]1CN[C@H](C(=O)O)[C@H]1CC(=O)O,inactive
5,COc1ccc2c(c1OC)C(=O)O[C@H]2[C@@H]1c2cc3c(cc2CCN1C)OCO3,inactive
6,O=C(CCCN1CCC2(CC1)C(=O)NCN2c1ccccc1)c1ccc(F)cc1,inactive
7,O=C(O)CCCc1ccc(N(CCCl)CCCl)cc1,inactive
8,NCCc1ccc(O)cc1,inactive
9,O=P1(N(CCCl)CCCl)NCCCO1 (centres undefined),inactive
10,CCCCC/C=C\C/C=C\C/C=C\C/C=C\CCCC(=O)NCC(=O)O,inactive
11,CC(C)N(CCC(C(N)=O)(c1ccccc1)c1ccccn1)C(C)C (centres undefined),inactive
12,CN1C(=O)CCS(=O)(=O)C1c1ccc(Cl)cc1 (centres undefined),inactive
13,CC(C)c1cccc(C(C)C)c1O,inactive
14,Cc1ncsc1CCCl,inactive
